As usually defined, the AC50 is the midpoint of the concentration-response curve, whichever way the signal moves.

Molecules are shown by their SMILES. Calls of active or inactive are those of the source. Rule for the calls: active = hit-call score of the fitted dose curve at least 0.9, where 1 is the maximum; inactive = score below 0.9.

Read-out in the experiment: Interleukin-8 (IL8), CXCL8 (gene 3576)
The experiment is described as follows: BSK_hDFCGF_IL8: BioMAP Diversity Plus: hDFCGF Assay for Interleukin-8 (IL8) Biomarker Activity (AID 2283058). Particulars: primary human foreskin fibroblasts; actives raise or lower the signal. How it is done:
BSK_hDFCGF is a cell-based, multiplexed-readout assay that uses foreskin fibroblast, a human skin primary cell, with measurements taken at 24 hours after chemical dosing in a 96-well plate.BSK_hDFCGF_IL8 is an assay component measured in the BSK_hDFCGF assay. It measures IL-8 antibody related to regulation of gene expression using ELISA technology.Data from the assay component BSK_hDFCGF_IL8 was analyzed into 1 assay endpoint. This assay endpoint, BSK_hDFCGF_IL8, was analyzed with bidirectional fitting relative to DMSO as the negative control and baseline of activity. Using a type of binding reporter, gain or loss-of-signal activity can be used to understand changes in the signaling as they relate to the gene CXCL8. Furthermore, this assay endpoint can be referred to as a primary readout, because this assay has produced multiple assay endpoints where this one serves a signaling function. To generalize the intended target to other relatable targets, this assay endpoint is annotated to the cytokine intended target family, where the subfamily is interleukins.
The levels of cell surface (or secreted, indicated by the prefix "s") biomarker endpoints were measured by ELISA. Overt cytotoxicity to cells in confluent adherent cultures (all systems other than the BT system) was assessed by measuring total protein levels using sulforhodamine B (SRB) staining in parallel cultures at the time of biomarker measurements, indicated as SRB endpoints. For proliferation assays for adherent cell types, individual cell types are cultured at sub-confluence and relative cell numbers quantified by SRB staining at time points optimized for each system (48 h: 3C and CASM3C systems; 72 h: BT and HDF3CGF systems; 96 h: SAg system). SRB was performed by staining cells with 0.1% SRB after fixation with 10% TCA and reading wells at 560 nm.Viability and proliferation of PBMC (T cells) was quantified by Alamar Blue reduction for the SAg and BT systems. For PBMC viability (referred to as PBMC Cytotoxicity within the assay endpoint names), cells were plated (75,000/well in a 96-well plate) and then chemical samples added for 1 h before addition of activators, SEB and TSST-1 (20 ng/mL final concentration each). Cells were incubated for 90 h. Then, Alamar Blue (20 uL/well) (Invitrogen, Cat DAL1100) was added for 6 h, and the plates were read with a fluorescence microplate reader at 546/580 nm (excitation/emission). For PBMC proliferation, cells were plated and activated as above but incubated for only 16 h prior to addition of Alamar Blue. Plates were read after 6 h.
As for `COc1ccc([N+](=O)[O-])cc1N`, the result was inactive.

For the compound `CCc1ccc(CCOc2ccc(CC3SC(=O)NC3=O)cc2)nc1` (stereo not given), the outcome was inactive.

`CCCCC(CC)COC(=O)CCCCC(=O)OCC(CC)CCCC` (stereo not given): the outcome was inactive.

Take `ClC1=C(Cl)C(Cl)(Cl)C(Cl)=C1Cl`: the AC50 was 17 µM (active).

`CC(C)(C)c1ccc(O)c(C(C)(C)C)c1`: the AC50 was 12.5 µM (active).

Regarding `CCCCOCCO`, the outcome was inactive.

With `CC[C@H](C)[C@@H](C(=O)O)n1sc2ccccc2c1=O`, the result was inactive.

As for `O=c1c(-c2ccc(O)cc2)coc2cc(O)ccc12`, the result was inactive.

Turning to `CC1=C(/C=C/C(C)=C/C=C/C(C)=C/C(=O)O)C(C)(C)CCC1`, the AC50 was 38.9 µM (active).

Consider `CCC(=C(c1ccc(O)cc1)c1ccc(OCCN(C)C)cc1)c1ccccc1`, for which the AC50 was 12.8 µM (active).

As to `CC(C)(C)c1cc(C(C)(C)C)c(O)c(C(C)(C)C)c1`, the concentration at half-maximal activity (AC50) is 31.5 µM (active).

For the compound `CCCCCCCCCCCCN1CCCC1=O`, the AC50 was 34.6 µM (active).

For `NC(=O)N1C(=O)C(C(=O)c2cc(Cl)cs2)c2cc(F)c(Cl)cc21` (stereo not given), the AC50 was 16.6 µM (active).

Take `CN1CCN(c2ccccc2/C=C2\SCCN(c3ccc(Cl)c(Cl)c3)C2=O)CC1`: the AC50 was 32.3 µM (active).

With `Cc1oc(-c2ccccc2)nc1CCOc1ccc(C[C@H](Nc2ccccc2C(=O)c2ccccc2)C(=O)O)cc1`, the AC50 was 7.44 µM (active).

As to `CC(O)CO` (stereo not given), the result was inactive.

For the compound `CC(C)(C)CC(C)(C)c1ccc(O)c(-n2nc3ccccc3n2)c1`, the result was inactive.

For the compound `NCC(F)(F)C(F)(F)C(F)(F)C(F)(F)C(F)(F)C(F)(F)C(F)(F)F`, the result was inactive.

In the case of `Oc1cc2ccccc2c2ccccc12`, the AC50 was 3.94 µM (active).

For the compound `COC(=O)CCCCC(=O)OC`, the outcome was inactive.

On to `CCCCCCCCCCCCCC[N+](C)(C)C`, for which the AC50 was 14.1 µM (active).

As to `c1ccc2cc3c(ccc4ccccc43)cc2c1`, the result was inactive.

`c1ccc2c(c1)Cc1ccccc1-2`: the outcome was inactive.

For `CN1CCC[C@H]1c1cccnc1`, the outcome was inactive.

Take `FC(F)(I)C(F)(F)C(F)(F)C(F)(F)C(F)(F)C(F)(F)I`: the half-maximal activity concentration (AC50) is 7.02 µM (active) [middle of 5 runs].

As to `NC(=O)N(O)[C@@H]1C=C[C@H](Oc2cccc(Oc3ccc(F)cc3)c2)C1`, the outcome was inactive.

For `Oc1cccc(O)c1`, the outcome was inactive.

Take `CCCCCCCCCCCCc1ccccc1S(=O)(=O)O`: the AC50 is 13.5 µM (active).

As for `CCCCCCCC(=O)O`, the result was inactive.

As for `CCCCCCCCC(=O)O`, the outcome was inactive.

As to `OC1CCCCC1`, the outcome was inactive.

Take `CC#C[C@]1(O)CC[C@H]2[C@@H]3CCC4=CC(=O)CCC4=C3[C@@H](c3ccc(N(C)C)cc3)C[C@@]21C`: the result was inactive.

Turning to `Cc1cc(C)c(O)c(C)c1`, the result was inactive.

For the compound `CCOC(=O)CC(O)(CC(=O)OCC)C(=O)OCC`, the outcome was inactive.

In the case of `CC(C)(C)c1cccc(C(C)(C)C)c1O`, the AC50 was 36.8 µM (active).

As for `COCC(C)OCC(C)O` (stereo not given), the outcome was inactive.

`COCC(C)O` (stereo not given): the result was inactive.

For the compound `CCC(C)(C)C1CCC(O)CC1` (stereo not given), the outcome was inactive.

As to `N#C[C@@H]1CC(F)(F)CN1C(=O)CNC1CC2CCC(C1)N2c1ncccn1` (stereo not given in full), the outcome was inactive.

Turning to `C[C@@H]1C[C@H]2[C@@H]3CCC4=CC(=O)C=C[C@]4(C)[C@@]3(F)[C@@H](O)C[C@]2(C)[C@@]1(O)C(=O)COP(=O)(O)O`, the outcome was inactive.

For the origin of these results see PubChem BioAssay (EPA / NIEHS).
